Results as given in PubChem BioAssay (NCI).
The panel holds about 83,000 compounds, 20% with a hit somewhere; the sample as a whole holds those more often.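 Step 1: grow cells in 96-well plates. Step 2: add test compound at a single concentration. Step 3: incubate 48 h. Step 4: record percent growth.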 The source made the active and inactive calls. How the source made its calls: active means growth percent below 10; inactive means the rest.

Tests used:
Assay in all cases: NCI-60 one-dose screen, 48 h (100 = growth as untreated, 0 = no growth, -100 = all killed)
Settings in all cases: 10 µM unless noted
[1] = tested on: SK-MEL-2 melanoma
[2] = tested on: EKVX NSCLC
[3] = tested on: SN12C renal
[4] = tested on: UO-31 renal
[5] = tested on: TK-10 renal
[6] = tested on: ACHN renal
[7] = tested on: CAKI-1 renal
[8] = tested on: A498 renal
[9] = tested on: CCRF-CEM leukemia
[10] = tested on: MOLT-4 leukemia
[11] = tested on: OVCAR-8 ovarian
[12] = tested on: OVCAR-5 ovarian
[13] = tested on: OVCAR-4 ovarian
[14] = tested on: SK-OV-3 ovarian
[15] = tested on: IGROV1 ovarian
[16] = tested on: OVCAR-3 ovarian
[17] = tested on: HS 578T breast
[18] = tested on: NCI/ADR-RES ovarian
[19] = tested on: RPMI-8226 leukemia
[20] = tested on: SR leukemia

Measured: growth

O=C(/C=C/c1cccc(O)c1)c1cccc(-n2cc(-c3ccc4ccccc4c3)[nH]c2=O)c1
active: [3] 5.36% | [5] -5.34% | [6] -40.7% | [7] -1.58% | [9] 1.72% | [10] -1.37% | [12] -42.6% | [13] -76.2% | [16] -73.2% | [17] -11% | [18] -39.3%
inactive: [1] 84.4% | [2] 11.2% | [4] 35.5% | [8] 91.9% | [11] 13.5% | [14] 19.6% | [15] 85.7%

COc1ccc2c(c1)[nH]c(=O)c1c3cccnc3cn21
inactive: [1] 68.9% | [2] 63.2% | [3] 13.4% | [4] 41% | [5] 61.8% | [6] 30.5% | [9] 23.1% | [10] 25.1% | [19] 32% | [14] 11.9% | [15] 20.2% | [16] 23.8% | [17] 49.6%
active: [7] -14.4% | [8] -3.48% | [11] 8.08% | [18] 0.176%

O=C(/C=C/c1ccc(Cl)nc1)c1ccc(Cl)cc1Cl
inactive: [1] 106% | [2] 97.5% | [3] 106% | [4] 89.3% | [5] 100% | [6] 93.1% | [7] 71.2% | [8] 88.8% | [10] 15.9% | [11] 95.6% | [12] 91.4% | [13] 87.3% | [14] 106% | [15] 96.9% | [16] 78.5% | [17] 110% | [18] 102%
active: [9] 7%

Nc1ccc2c(c1)c(N)nn2C(=O)Nc1ccc(Cc2ccccc2)cc1
inactive: [1] 73.7% | [2] 82.3% | [3] 61.1% | [4] 39.3% | [5] 88.3% | [6] 48.9% | [7] 38.9% | [8] 103% | [9] 55.5% | [10] 27.8% | [19] 28.2% | [12] 67.2% | [13] 56.2% | [14] 107% | [15] 83.4% | [16] 70.1% | [17] 101% | [18] 78%

Cn1ccc2c(c1=O)C(=O)c1nccc3c1c-2nc1ccccc13
inactive: [1] 98.1% | [2] 86.9% | [3] 66.8% | [4] 46.2% | [6] 21.3% | [7] 61% | [8] 87.6% | [10] 34.5% | [12] 69% | [14] 92.3% | [15] 44.6% | [17] 96.8% | [18] 41%
active: [5] 1.92% | [9] -12.8% | [19] -29% | [13] -44.9% | [16] -96.3%

O=C(CSc1nnc(-c2ccc(NC(=O)c3cccnc3)cc2)o1)Nc1cccc(Br)c1
inactive: [1] 96.5% | [2] 88.3% | [3] 51.1% | [4] 95.9% | [5] 121% | [6] 99.2% | [7] 82.6% | [8] 96.2% | [9] 72.2% | [10] 84.5% | [12] 99.3% | [13] 93.8% | [14] 110% | [15] 80.5% | [16] 107% | [17] 90.6% | [18] 93.8%

Cc1ccc(S(=O)(=O)Oc2cc(OS(=O)(=O)c3ccc(C)cc3)cc(OS(=O)(=O)c3ccc(C)cc3)c2)cc1
inactive: [1] 91.5% | [2] 106% | [3] 107% | [4] 71.8% | [5] 156% | [6] 114% | [7] 84.2% | [8] 96.9% | [9] 95.7% | [10] 82.2% | [19] 88.6% | [12] 105% | [13] 93.2% | [14] 101% | [16] 96.3% | [17] 95.8% | [18] 95.6%

COc1ccc(-c2nc(SCCC(C)C)nc(N/N=C\c3cccc(Cl)c3)c2C#N)cc1
active: [13] -13.4%
inactive: [1] 98.3% | [2] 77.3% | [3] 41.9% | [4] 48.9% | [5] 47.1% | [6] 17.9% | [7] 61% | [8] 42.5% | [9] 50% | [10] 74.7% | [11] 57.7% | [12] 84.3% | [14] 84% | [15] 76.2% | [16] 38.5% | [17] 20.7% | [18] 79.2%

CCCCn1c(=O)c2c(nc(NCCc3ccc(O)c(O)c3)n2CCC)n(CCCC)c1=O
inactive: [1] 72.7% | [2] 79.5% | [3] 86.6% | [4] 56.7% | [5] 85.8% | [6] 81% | [7] 100% | [8] 86.9% | [9] 36.6% | [20] 35.9% | [19] 74.8% | [11] 75.5% | [12] 97.9% | [13] 45.5% | [14] 96.3% | [15] 82.5% | [16] 65.2% | [17] 66.5% | [18] 77.2%

NCCCNc1nc2ccccc2c2c(=O)c3cccc(Cl)c3sc12
inactive: [1] 99.4% | [2] 31.2% | [3] 21.1% | [5] 58% | [7] 17.1% | [8] 65.2% | [12] 50% | [13] 38.2% | [14] 73% | [17] 28.1% | [18] 29.2%
active: [4] 3.93% | [6] 7.6% | [9] 2.48% | [10] -23.4% | [11] -16.2% | [15] 7.81% | [16] -51.5%

N#Cc1c2c(nn(-c3ccccc3)c1=O)C(O)=C([N+](=O)[O-])C(c1ccccc1)C2 (stereo unspecified)
inactive: [1] 89% | [2] 83.8% | [3] 89.7% | [4] 64% | [5] 99.1% | [6] 74.3% | [7] 81.9% | [8] 90.7% | [9] 58% | [10] 67.5% | [11] 81.6% | [12] 110% | [13] 73.8% | [15] 50.6% | [16] 76.4% | [17] 91% | [18] 93.5%
active: [19] -6.06%

Cc1cc(NCc2cc(Nc3ccnc4cc(Cl)ccc34)ccc2F)nc(Cl)n1
inactive: [1] 54.6% | [2] 39.4% | [3] 37.2% | [4] 30% | [5] 38.1% | [6] 46.6% | [7] 56.5% | [8] 41.3% | [9] 42.8% | [20] 12% | [19] 29.6% | [11] 35.9% | [12] 74.2% | [13] 34% | [14] 70.2% | [15] 57% | [16] 57.2% | [17] 57.7% | [18] 35.7%

O=c1c2cc(F)ccc2sc2c(Nc3cccnc3)nc3ccccc3c12
inactive: [1] 109% | [2] 83.2% | [3] 93.4% | [4] 79.7% | [5] 96.3% | [6] 73.5% | [7] 69.1% | [8] 79.5% | [9] 28.2% | [11] 89.1% | [12] 57.8% | [13] 105% | [14] 93.9% | [15] 73.7% | [16] 108% | [17] 74% | [18] 90.4%
active: [10] 4.56%

CS(=O)(=O)c1ccc(Nc2nc(N[C@H]3CCCC[C@H]3N)nc3cc[nH]c(=O)c23)cc1
inactive: [2] 13.5% | [4] 108% | [5] 44.6% | [6] 95.2% | [7] 90.7% | [8] 51.8% | [19] 62.9% | [14] 32.8% | [17] 22.2% | [18] 102%
active: [1] -40% | [3] 3.77% | [9] 3.99% | [10] 3.74% | [12] -6.49% | [13] -3.9% | [15] 1.3% | [16] -45.2%

NC(N)=Nc1nc2ccccc2n2c1nc1ccccc12
inactive: [1] 70.3% | [2] 36.3% | [3] 28.3% | [4] 34.3% | [5] 46.2% | [6] 11.7% | [7] 23.2% | [8] 52.5% | [9] 25.7% | [12] 54.3% | [13] 36% | [14] 32.9% | [15] 20.3% | [16] 43.3% | [17] 43.8% | [18] 63.1%
active: [10] 7.99%

COc1cccc(C(=O)NCCNc2cc(-c3cn(-c4ccccc4)nc3-c3cccc(OC)c3)ccn2)c1
active: [20] 2.08%
inactive: [1] 57.2% | [2] 69% | [3] 74.4% | [4] 39.9% | [5] 80.4% | [6] 69.8% | [7] 69.2% | [8] 59% | [9] 25.6% | [19] 39.1% | [11] 40% | [12] 91.7% | [13] 49.6% | [14] 54.6% | [15] 74.1% | [16] 54.5% | [17] 61.8% | [18] 47.2%

COC(=O)[C@]12CC[C@@H](C)[C@H](C)[C@@H]1C1=CC[C@@H]3[C@@]4(C)C(C=O)=C[C@@](C)(COS(C)(=O)=O)[C@@H]4C(=O)C[C@@]3(C)[C@]1(C)CC2
inactive: [1] 66.9% | [2] 53.2% | [3] 36.2% | [4] 34.2% | [5] 54.2% | [6] 17.8% | [7] 53.3% | [8] 98.2% | [9] 30.9% | [20] 24.9% | [19] 23.4% | [11] 44.6% | [12] 67.1% | [13] 37.7% | [14] 66.4% | [15] 52.1% | [16] 31.4% | [17] 62.3% | [18] 38.6%
